This is a sample that favours compounds with a hit; in the whole collection about 19% have one here.
KB-3-1 tox: kills parental KB-3-1 adenocarcinoma cells; KB-3-1 viability, CellTiter-Glo ATP luminescence, 72 h; Potency, µM (doses to about 46.1 µM), hits mostly cytotoxic; actives 1.4% (n = 400,000); also: nearly all actives have a fitted effect of over 60% in size
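Here the drug-naive KB-3-1 line serves as comparator for MDR sub-line selectivity; cells received compound titrations, 72 h at 37 °C, then CellTiter-Glo readout.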
KB-V1 MDR tox: kills drug-selected multidrug resistant KB-V1 cells. Potency, µM (series often up to 46.1 µM), hits mostly cytotoxic. KB-V1 MDR cells viability, CellTiter-Glo, 72 h. actives 3.4% (n = 400,000); also: nearly all actives have a fitted effect of over 60% in size
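KB-V1 cells (P-gp-expressing MDR subline of KB-3-1) in phenol-red-free DMEM with 10% FBS were exposed to library compounds over a concentration series for 72 h at 37 degrees C. Viability read by CellTiter-Glo luminescence; concentration-effect curves fitted after normalization.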
HT1080 IDH1KD tx: kills HT-1080 cells with IDH1 knockdown. HT-1080 IDH1 knockdown viability, ATP luminescence, 48 h. actives 2% (n = 360,000). Potency, µM (series often up to 46.1 µM), without a hit: top-dose activity, negative = toxicity, usual class: cytotoxic;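 also: 0% = DMSO wells and -100% = cell-free medium wells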
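CellTiter-Glo luminescence after 48 h compound exposure at 37 degrees C of IDH1-knockdown HT-1080 cells in 5% FBS RPMI. %Activity scaled between DMSO wells and cell-free media wells, with curves fitted and assigned curve classes.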
DT40 TDP1 no CPT: qHTS for Inhibitors of human tyrosyl-DNA phosphodiesterase 1 (TDP1): qHTS in cells in absence of CPT; DT40 Tdp1-/- hTDP1 cells, no CPT, ATP luminescence, 48 h; Potency, µM (highest dose often 46.2 µM), for the others: at the top dose activity change, negative = growth inhibition, hits mostly inhibitors; actives 15% (n = 420,000); AID 686978, 2013; also: nearly all actives have a fitted effect of over 55% in size
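Readout: luminescence from CellTiter-Glo after 30 min in the dark at RT. Cells: DT40 Tdp1-/- with stable hTDP1, 400/well. Exposure: compounds alone, ≥48 hr, 37 °C.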
HT1080NT lethal: kills 2HG-producing HT-1080-NT fibrosarcoma cells. HT-1080-NT fibrosarcoma viability, CellTiter-Glo ATP luminescence, 48 h. Potency, µM (doses to about 46.1 µM), for inactives: at the highest dose activity, negative = less viability, hits mostly cytotoxic. actives 1.6% (n = 360,000). AID 686970;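 also: NT is the 2HG producing partner of a matched IDH1 knockdown line; 0% = DMSO-treated cells and -100% = media-only wells without cells; nearly all actives have a fitted effect of over 55% in size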
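Compounds were tested in concentration-response format on HT-1080-NT cells for 48 hours at 37 degrees C. Cell viability came from CellTiter-Glo luminescence; curves were classified by r2, response magnitude and activity.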
TDP1 cell CPT: growth inhibition of DT40 Tdp1-/-;hTDP1 cells with camptothecin (screen for TDP1 inhibitors); chicken DT40 Tdp1-/-;hTDP1 cells + 20 nM CPT, ATP luminescence, 48 h; Potency, µM (titrated, usually from 46.2 µM), for the others: at the top dose activity change, negative = growth inhibition, hits mostly inhibitors; actives 12% (n = 420,000); AID 686979; also: nearly all actives have a fitted effect of over 55% in size
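Cell growth measured by CellTiter-Glo luminescence after a minimum 48 h, 37 C compound exposure with 20 nM CPT in Tdp1-knockout DT40 cells stably expressing hTDP1, seeded 400/well; qHTS titration format.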
An asterisk follows results filed as active; i = inactive; u = inconclusive; x = not tested or not shown; [ ] = another dose, or the depositor's remark. Calls follow the shape of the dose curve; as a rule, active = well fitted curve in the direction sought with a large enough effect; inconclusive = small, poorly fitted or top-dose-only effect, or another doubt; inactive = no such curve, though single readings can be large; an effect the other way counts as inactive or inconclusive. Unless noted, % is scaled to controls: 0 for no effect and ±100 for the full control effect; potency is read from the fitted curve at half-maximal effect.

SMILES	KB-3-1 tox	KB-V1 MDR tox	HT1080 IDH1KD tx	DT40 TDP1 no CPT	HT1080NT lethal	TDP1 cell CPT
COc1cccc(/C=N/NC(=O)CCCC(=O)Nc2ccc(Br)cc2)c1	i	15µM*	-13%	21µM*	-9%	21µM*
Cc1ccc(-n2nc(C)c3c(C)cc(=O)n(CC(=O)Nc4ccc(Br)cc4F)c32)cc1	i	i	x	-10%	x	-6%
O=C(NC1CC(=O)N(c2ccccc2)C1)c1ccc(S(=O)(=O)N2CCCCC2)cc1 (centres undefined)	x	x	x	-21%	x	-25%
Cc1ccc(CN2CCN(CC(=O)N/N=C/c3ccccc3F)CC2)cc1	i	i	-1%	1%	14%	-1%
CCCCOc1ccc(C(=O)NNC(=S)NC(=O)CC)cc1	u	u	u	2.6µM*	u	4.6µM*
CCCc1ccc(-c2cc(C(=O)N3CCN(c4ccccn4)CC3)c3ccccc3n2)cc1	u	u	u	18µM*	-12%	u
N/C(=N\NS(=O)(=O)c1ccccc1Cl)c1ccccn1	i	i	-1%	-13%	5%	-22%
Cc1noc(C)c1-c1ccc(C(=O)NCc2ccc(Cl)cc2)c2occc12	i	u	u	u	u	u
CCOc1ccc(S(=O)(=O)NCC(c2ccc(N(C)C)cc2)N2CCc3ccccc32)cc1 (centres undefined)	i	i	x	u	x	u
Nc1ccc(/C=C/c2ccnc3ccccc23)cc1[N+](=O)[O-]	i	i	x	5µM*	x	10µM*
O=C1CC(c2ccco2)Cc2nc(Nc3ccc(F)cc3)ncc21 (centres undefined)	i	u	-1%	23µM*	-9%	u
Cc1cc(=O)oc2cc(O[C@@H]3O[C@H](CO)[C@H](O)[C@H](O)[C@H]3O)ccc12	i	i	11%	1%	0%	23%
C(=N\N(c1ccccc1)c1ccccc1)/c1ccccn1	i	i	-5%	29µM*	0%	-13%
CN(C)CCn1c(C(=O)O)cc2ccccc21	i	i	-6%[9.24 µM]	-3%	-1%	-4%
Cn1cnc(S(=O)(=O)N2CCC(C(=O)NCc3ccc(F)cc3)CC2)c1	x	x	x	-5%	x	4%
O=C(C[C@@H]1C/C=C\C[C@H](Cc2ccc(F)cc2)C(=O)OC[C@@H]2CCCN2C1=O)N[C@H](CO)Cc1ccccc1	i	i	-3%	16µM*	-3%	18µM*
Cn1c(=O)[nH]c(=O)c2c1nc(SCC(=O)O)n2Cc1ccccc1	i	i	3%	4%	4%	4%
CC(C)(C)c1ccc(O)c(O)c1	u	i	u	u	u	34µM*
Cc1cc2c(cc1C)-n1nnnc1C(N1CCN(c3ncccc3C#N)CC1)C(=O)N2 (centres undefined)	i	u	-5%	u	0%	u
COc1cccc(CNC(=O)c2ccc(NC(=O)N3CC(C)Sc4ccccc43)cc2)c1 (centres undefined)	i	i	x	15µM*	x	18µM*
CCN(Cc1ccccc1)C(=O)C(CC(C)C)NS(=O)(=O)c1ccc2c(c1)CCN2C(C)=O (centres undefined)	i	i	x	u	x	u
CCN(CCCNC(=O)c1nn(-c2ccc(C)cc2)c(=O)c2c1c1ccccc1n2C)c1ccccc1	i	i	x	u	x	u
O=C(Nc1ccc([N+](=O)[O-])cc1)Nc1ccon1	0.58µM*	6.5µM*	0.73µM*	0.33µM*	1.2µM*	0.41µM*
CCNC(=O)C1(C)CCCN(C(=O)c2cc(-c3cccs3)oc2C)C1 (centres undefined)	i	i	-12%	u	-1%	u
COc1ccccc1CC(=O)Nc1ccc(-c2nnc(-c3ccco3)o2)cc1	i	u	-2%	16µM*	0%	u
CC(=O)Nc1ccc2c(c1)nc(C)n2Cc1ccccc1	i	i	-2%	1%	1%	10%
O=S(=O)(c1ccc(Cl)cc1)c1nnn2c1nc(NC1CCCCC1)c1sccc12	i	i	x	u	x	u
